Most compounds without a hit are left out; they make up all but 19% or so of the library.
TDP1 cell CPT – growth inhibition of DT40 Tdp1-/-;hTDP1 cells with camptothecin (screen for TDP1 inhibitors); actives 12% (n = 420,000); Potency, µM (top dose mostly 46.2 µM), actives largely listed as inhibitors; chicken DT40 Tdp1-/-;hTDP1 cells + 20 nM CPT, ATP luminescence, 48 h; AID 686979; also: nearly all actives have a fitted effect of over 55% in size
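Chicken DT40 Tdp1-/- cells stably complemented with human TDP1 were seeded at 400 cells/well in medium containing 20 nM camptothecin, exposed to pin-transferred compounds, and grown at 37 °C for at least 48 hr. Viability was read as ATP luminescence.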
DT40 TDP1 no CPT – qHTS for Inhibitors of human tyrosyl-DNA phosphodiesterase 1 (TDP1): qHTS in cells in absence of CPT. Potency, µM (top dose mostly 46.2 µM), usual class: inhibitors. DT40 Tdp1-/- hTDP1 cells, no CPT, ATP luminescence, 48 h. actives 15% (n = 420,000); also: nearly all actives have a fitted effect of over 55% in size
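DT40 Tdp1-/-;hTDP1 cells, no CPT (DMSO vehicle only), 400 cells/well; compounds pin-transferred; ≥48 hr, 37 °C; CellTiter-Glo 30 min RT dark, luminescence read.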
HT1080NT lethal – kills 2HG-producing HT-1080-NT fibrosarcoma cells; HT-1080-NT fibrosarcoma viability, CellTiter-Glo ATP luminescence, 48 h; Potency, µM (series often up to 46.1 µM), actives largely listed as cytotoxic; actives 1.6% (n = 360,000); AID 686970;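 also: NT is the 2HG producing partner of a matched IDH1 knockdown line; nearly all actives have a fitted effect of over 55% in size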
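Luminescent CellTiter-Glo readout after 48 hours of compound exposure at 37 degrees C defined viability of HT-1080-NT cells. Activity was normalized to DMSO wells and cell-free media wells; concentration-response curves were fitted and assigned curve classes.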
HT1080 IDH1KD tx – kills HT-1080 cells with IDH1 knockdown; HT-1080 IDH1 knockdown viability, ATP luminescence, 48 h; Potency, µM (top dose mostly 46.1 µM), hits mostly cytotoxic; actives 2% (n = 360,000)
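Viability of IDH1-knockdown HT-1080 fibrosarcoma cells was assessed by CellTiter-Glo after 48 h at 37 °C with titrated compound; concentration-effect curves were classified by fit quality and response size.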
IL1B secr inh – blocks inflammasome-driven IL-1 beta release. THP-1 LPS/ATP IL-1B secretion, AlphaLISA, 16 h; active compounds read low. activity change, % at 57.5 µM. actives 4.7% (n = 360,000); in the data active = activity change below about -50%; inconclusive = mostly about -30% to -49%
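Secreted IL-1B measured by AlphaLISA bead assay after 16 h compound exposure of THP-1 cells; compounds (final up to 57.5 uM) added 1 h before LPS (250 ng/mL) and ATP (1.25 mM) stimulation; lower signal means less secretion.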
Hits are given with their value. Unless noted, calls follow the shape of the dose curve; as a rule, active = well fitted curve in the direction sought with a large enough effect; inconclusive = small, poorly fitted or top-dose-only effect, or another doubt; inactive = no such curve, though single readings can be large; an effect the other way counts as inactive or inconclusive.

For Cc1cccc(OCCCCn2c(CO)nc3ccccc32)c1 the results were TDP1 cell CPT inconclusive, DT40 TDP1 no CPT inconclusive, HT1080NT lethal inactive, HT1080 IDH1KD tx inactive and IL1B secr inh inactive.
`C/C(=N/OCO/N=C(/C)c1ccc(F)cc1)c1ccc(F)cc1` gave TDP1 cell CPT inactive, DT40 TDP1 no CPT inactive, HT1080NT lethal inactive, HT1080 IDH1KD tx inactive and IL1B secr inh inactive.
`CCC(C)NC(=O)c1ccc(Cn2c(=O)c3cccn3c3cccnc32)cc1` (stereo unspecified) gave TDP1 cell CPT inactive and DT40 TDP1 no CPT inconclusive.
For CCC(=O)N1c2ccc(S(=O)(=O)NCc3ccc(F)cc3)cc2CC1C (stereo unspecified) the results were TDP1 cell CPT 15µM and DT40 TDP1 no CPT 12µM.
`CCc1nc2ccccc2c(C(=O)OCC(=O)NCc2ccc3c(c2)OCO3)c1C` gave TDP1 cell CPT inconclusive, DT40 TDP1 no CPT 18µM, HT1080NT lethal inactive, HT1080 IDH1KD tx inactive and IL1B secr inh inactive.
Screening Cc1nn(C)cc1CNCc1c(C(=O)N2CCCCC2)nc2c(C)cccn12 returned TDP1 cell CPT inactive, DT40 TDP1 no CPT inactive, HT1080NT lethal inactive, HT1080 IDH1KD tx inactive and IL1B secr inh inactive.
O=C1C=C(C#Cc2ccccc2)C[C@@H](c2ccc(F)cc2)C1 was read as TDP1 cell CPT 4.6µM, DT40 TDP1 no CPT 4.6µM, HT1080NT lethal inconclusive, HT1080 IDH1KD tx inactive and IL1B secr inh -85.
CCc1nc2c(OCc3ccc(Cl)cc3Cl)cccn2c1N(C)C(=O)C1CC1 was read as TDP1 cell CPT inconclusive, DT40 TDP1 no CPT inconclusive, HT1080NT lethal inconclusive, HT1080 IDH1KD tx inactive and IL1B secr inh inactive.
For COc1ccccc1CNC(=O)COC(=O)c1cccc(-n2cnnn2)c1 the results were TDP1 cell CPT inactive, DT40 TDP1 no CPT inactive, HT1080NT lethal inactive, HT1080 IDH1KD tx inactive and IL1B secr inh inactive.
For CCc1ccccc1NC(=O)CN1CCN(CC(=O)Nc2ccc3c(c2)OC2(CCCCC2)O3)CC1 the results were TDP1 cell CPT 18.4µM, DT40 TDP1 no CPT 4.11µM, HT1080NT lethal inactive, HT1080 IDH1KD tx inactive and IL1B secr inh inactive.
Screening COc1ccc(-c2nc3n(c2C)CCC3)cc1 returned TDP1 cell CPT inactive, DT40 TDP1 no CPT inactive, HT1080NT lethal inactive, HT1080 IDH1KD tx inactive and IL1B secr inh inactive.
Cc1ccccc1C(=O)NCC(c1ccc(N(C)C)cc1)N1CCCC1 (stereo unspecified) was read as TDP1 cell CPT inactive and DT40 TDP1 no CPT inactive.
Screening CSc1ncccc1C(=O)Nc1cccc(S(=O)(=O)N(C)c2ccccc2)c1 returned TDP1 cell CPT 18.4µM, DT40 TDP1 no CPT inconclusive, HT1080NT lethal inactive, HT1080 IDH1KD tx inactive and IL1B secr inh inactive.
`CN(C)c1ccc(/C=C/c2ccnc3cc(Cl)ccc23)cc1` gave TDP1 cell CPT inconclusive and DT40 TDP1 no CPT 11.2µM.
O=[N+]([O-])c1ccccc1S(=O)(=O)N1CCCc2ccccc21 was read as TDP1 cell CPT inactive, DT40 TDP1 no CPT inconclusive, HT1080NT lethal inactive, HT1080 IDH1KD tx inactive and IL1B secr inh inactive.
For O=c1n(Cc2ccc(Cl)cc2)c2sc3c(c2c2ncnn12)CCCC3 the results were TDP1 cell CPT inconclusive, DT40 TDP1 no CPT 15µM, HT1080NT lethal inactive, HT1080 IDH1KD tx inactive and IL1B secr inh inactive.
Screening Cc1ccc(S(=O)(=O)N2CCC(=O)N(CCOCc3cccc(Cl)c3)CC2)cc1 returned TDP1 cell CPT inconclusive, DT40 TDP1 no CPT inconclusive, HT1080NT lethal inactive, HT1080 IDH1KD tx inactive and IL1B secr inh inactive.
Screening CC(=O)N1CCc2cc(CNS(=O)(=O)c3ccc(Br)s3)ccc21 returned TDP1 cell CPT inconclusive and DT40 TDP1 no CPT 21µM.
`CC(=O)N=c1scc(-c2ccccc2)n1-c1cccc(O)c1` gave TDP1 cell CPT inconclusive, DT40 TDP1 no CPT 16µM, HT1080NT lethal inactive, HT1080 IDH1KD tx inconclusive and IL1B secr inh inactive.
For CC(c1ccccc1)C1CC(=O)N(CC(=O)O)C1=O (stereo unspecified) the results were TDP1 cell CPT inactive, DT40 TDP1 no CPT inactive, HT1080NT lethal inactive, HT1080 IDH1KD tx inactive and IL1B secr inh inactive.
`CCCCc1ccc(NC(=O)c2ccc(=O)n(Cc3cccc(C)c3)c2)cc1` gave TDP1 cell CPT inconclusive and DT40 TDP1 no CPT 18µM.
CS(=O)(=O)N(Cc1ccc(Cl)cc1)c1ccc(C(=O)NCc2ccccn2)cc1 was read as TDP1 cell CPT inactive, DT40 TDP1 no CPT inactive, HT1080NT lethal inactive, HT1080 IDH1KD tx inactive and IL1B secr inh inactive.
For COc1ccc(N2CCCC2)c(NC(=O)c2ccc([N+](=O)[O-])o2)c1 the results were TDP1 cell CPT 7.31µM, DT40 TDP1 no CPT 18.4µM, HT1080NT lethal inactive, HT1080 IDH1KD tx inactive and IL1B secr inh -70.5.
For C[C@H](CO)N1C[C@H](C)[C@@H](CN(C)S(=O)(=O)c2cn(C)cn2)Oc2ncc(Br)cc2C1=O the results were TDP1 cell CPT inactive, DT40 TDP1 no CPT inconclusive, HT1080NT lethal inactive, HT1080 IDH1KD tx inactive and IL1B secr inh inactive.
`CC(C)(CNC(=O)c1cccc(S(=O)(=O)N2CCCCC2)c1)N1CCOCC1` gave TDP1 cell CPT inactive, DT40 TDP1 no CPT inactive, HT1080NT lethal inactive, HT1080 IDH1KD tx inactive and IL1B secr inh inactive.
`CC(=O)Nc1nc(SCC(=O)NCc2ccc(F)cc2)[nH]c(=O)c1NC(=O)c1cccs1` gave TDP1 cell CPT inactive, DT40 TDP1 no CPT inactive, HT1080NT lethal inactive, HT1080 IDH1KD tx inactive and IL1B secr inh inactive.
Screening COc1ccc(-c2cc3ccccc3n2CC(O)CN2CCC(C)CC2)cc1 (stereo unspecified) returned TDP1 cell CPT inconclusive, DT40 TDP1 no CPT 23µM, HT1080NT lethal inactive, HT1080 IDH1KD tx inactive and IL1B secr inh inconclusive.
Screening CC(=O)C1=CCC(c2cccs2)N(S(=O)(=O)c2ccc(C)cc2)C1 (stereo unspecified) returned TDP1 cell CPT inconclusive, DT40 TDP1 no CPT inconclusive, HT1080NT lethal inactive, HT1080 IDH1KD tx inactive and IL1B secr inh inactive.
O=C(Cn1ncc2c3ccccc3n(Cc3ccc(Cl)cc3)c2c1=O)NC1CCCCCC1 was read as TDP1 cell CPT inactive and DT40 TDP1 no CPT inactive.
Cc1ccc(-n2c(C)cc(/C([O-])=C(/C(=S)Nc3ccc(F)c(Cl)c3)[n+]3ccccc3)c2C)cc1 was read as TDP1 cell CPT 23µM, DT40 TDP1 no CPT 23µM, HT1080NT lethal inactive, HT1080 IDH1KD tx inactive and IL1B secr inh inconclusive.
`CCOc1ccc(S(=O)(=O)N(C(=O)c2ccncc2)c2ccc3oc(C)c(C(=O)OC)c3c2)cc1` gave TDP1 cell CPT 1µM and DT40 TDP1 no CPT 0.92µM.
`O=C(Nc1cccc(F)c1)Nc1cccc(Cl)c1` gave TDP1 cell CPT inconclusive, DT40 TDP1 no CPT inconclusive, HT1080NT lethal inconclusive, HT1080 IDH1KD tx inconclusive and IL1B secr inh -88.1.
For O=C1NC[C@H](CCCCN2C[C@H](Cc3ccccc3)N(CCC3CCCCC3)C(=O)C2=O)N(Cc2ccccc2)C1=O the results were TDP1 cell CPT inconclusive, DT40 TDP1 no CPT inconclusive, HT1080NT lethal inactive, HT1080 IDH1KD tx inactive and IL1B secr inh inactive.
